# Source: PubChem (National Center for Advancing Translational Sciences (NCATS))
# USP2a block = qHTS Assay for Inhibitors of Ubiquitin-specific Protease USP2a Using CHOP2 as the Reporter; USP2 core, Ub-CHOP2 coupled fluorogenic reporter, 485/531; Ubiquitin carboxyl-terminal hydrolase 2 (Homo sapiens), O75604; actives 0.01% (n = 330,000); Potency, µM (doses to about 38.3 µM), without a hit: at the top dose activity change, negative = inhibition, usual class: inhibitors;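 further: plate controls were DMSO wells for no effect and full inhibition by NEM control for full effect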
#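 Cell-free coupled assay: 10nM USP2 core preincubated 30min RT with compound in Tris-HCl pH 8.0/CaCl2/CHAPS buffer, then 25nM Ub-CHOP2 and 25nM reporter substrate; fluorescence (Ex 485/Em 531) read after 60min RT, normalized to NEM inhibition, concentration-response curves fitted.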
# B2AR arrestin = qHTS assay of beta-arrestin-biased ligands of beta2-adrenergic receptor | Beta-2 adrenergic receptor (Homo sapiens), P07550 | beta-arrestin recruitment to beta2AR, cell-based reporter | Potency, µM (doses to about 46.1 µM), for the others: at the highest dose activation, hits mostly activators | actives 0.02% (n = 330,000);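 further: 0% = DMSO controls and full agonism = EC100 isoproterenol or metaproterenol; nearly all actives have a fitted effect of over 65% in size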
# Eya2 phos inh = qHTS Assay for Inhibitors of the Phosphatase Activity of Eya2. recombinant Eya2, OMFP fluorescence dephosphorylation (OMFP is methylfluorescein phosphate). Potency, µM (series often up to 76.9 µM), inactives show at the top dose activity, negative = inhibition, actives largely listed as inhibitors. actives 0.006% (n = 330,000); further: on the % scale 0 is the no-effect control and ±100 the full control effect
# Target sequence (O00167 whole entry, looked up): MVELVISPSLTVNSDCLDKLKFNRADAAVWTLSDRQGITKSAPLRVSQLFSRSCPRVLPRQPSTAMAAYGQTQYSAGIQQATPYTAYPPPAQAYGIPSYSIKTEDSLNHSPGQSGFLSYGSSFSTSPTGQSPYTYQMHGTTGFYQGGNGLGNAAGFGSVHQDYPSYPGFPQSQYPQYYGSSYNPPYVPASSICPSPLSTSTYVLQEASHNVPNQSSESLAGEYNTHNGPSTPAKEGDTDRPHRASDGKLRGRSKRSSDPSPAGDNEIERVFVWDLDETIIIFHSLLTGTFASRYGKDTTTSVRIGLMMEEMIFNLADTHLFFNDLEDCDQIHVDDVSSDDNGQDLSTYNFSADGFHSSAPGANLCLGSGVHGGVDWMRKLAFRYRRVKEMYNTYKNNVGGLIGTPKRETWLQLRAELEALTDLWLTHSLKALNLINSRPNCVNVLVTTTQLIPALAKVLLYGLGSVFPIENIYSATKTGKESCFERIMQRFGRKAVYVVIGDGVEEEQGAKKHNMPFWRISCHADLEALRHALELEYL
#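 Eya2 protein (added as 0.2 uM solution) was preincubated with compound for 10 min at ambient temperature in 50 mM HEPES pH 7.5, 50 mM NaCl, 5 uM MgCl2, 0.05% BSA, 1 mM DTT. OMFP (added at 50 uM) then reacted 10 min; fluorescence read at 485/525 nm.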
# Chronic BCR inh = qHTS Assay to Find Inhibitors of Chronic Active B-Cell Receptor Signaling; ABC-DLBCL IkBa-CBG/CBR reporter, luminescence ratio, 4 h; Potency, µM (highest dose often 46.1 µM), inactives show at the top dose activity change, negative = inhibition, actives largely listed as inhibitors; actives 0.05% (n = 340,000); AID 493014, 2011; active means well fitted inhibition curve with a large enough effect in the signal ratio, with a control signal flat, not every such curve was filed as active; inconclusive means small, poorly fitted or top-dose-only effect, or effect the other way, or a change in a side signal; the % refers to the signal ratio;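 further: plate controls were basal doxycycline-induced cells for no effect and cells given 10 µM MG132 for full effect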
#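 TMD8 human ABC-DLBCL cells with doxycycline-inducible IκBα–green luciferase fusion and unfused red luciferase, in 0.5% FBS medium; compounds up to 46 uM, 4 h at 37C. Green/red luminescence ratio, filter-overlap corrected, fitted to concentration-response curves.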
# p53 reactivation = qHTS assay for re-activators of p53 using a Luc reporter; AID 504706, 2011; H1299 p53-A138V BP100-luciferase reporter, luminescence, 24 h; actives 0.063% (n = 320,000); Potency, µM (titrated, usually from 92.2 µM), for the others: at the top dose activity change, positive = activation, usual class: activators; further: % of control where 0% means no effect; nearly all actives have a fitted effect of over 45% in size
#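 p53-null H1299 cells stably carrying temperature-sensitive p53-A138V and a BP100-luciferase reporter were pinned with compounds (4-point, 1:5 series) and held 24 hrs at 37 deg C. Luminescence was read 10 min after detection reagent.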
# Starred values were filed as active, the others as inactive; ? = inconclusive; nt = no result shown; ! = not confirmed by another sample. Compounds with a hit are over-represented: about 0.15% of the library has one in this group of screens. Unless noted, the call rests on the fitted dose curve; in most records, active means well fitted curve in the direction sought with a large enough effect; inconclusive means small, poorly fitted or top-dose-only effect, or another doubt; inactive means no such curve, though single readings can be large; an effect the other way counts as inactive or inconclusive. Potency means the concentration at half of the fitted maximal effect.
SMILES,USP2a block,B2AR arrestin,Eya2 phos inh,Chronic BCR inh,p53 reactivation
CN1CC[C@]2(c3cccc(O)c3)Cc3nc4ccccc4cc3C[C@H]2C1,0%,11µM*,-1%,?,nt
Cn1ncnc2c(=O)n(C)c(=O)nc1-2,1%,-1%,20µM*,?,-69%
COC(=O)C1=C(c2ccc(OCc3ccccc3)cc2)C[C@@H]2CC[C@H]1N2C(=O)NCc1ccc(OC)c(OC)c1,-3%,18µM*,-13%,?,-14%
CC(C1CC2CCC1C2)n1c(-c2cccs2)n[nH]c1=S (stereo not given),6%,-2%,7%,?,-3%
COc1ccc(S(=O)(=O)Cc2ccc(C(=O)N3CCC4(CC3)OCCO4)o2)cc1,?,1%,15%,20%,-1%
O=c1oc2cccnc2n1CCS(=O)(=O)c1ccc(F)cc1,3%,-1%,-4%,?,12%
Cc1cc2c(C(C)C)c(O)c(O)c(C=O)c2c(O)c1-c1c(C)cc2c(C(C)C)c(O)c(O)c(C=O)c2c1O,5.6µM*,0%,32µM*!,?,-12%
Cc1ccc(S(=O)(=O)Cc2ccc(C(=O)N3CCN(c4cccc(C)c4C)CC3)o2)cc1,2%,0%,2%,13µM*,nt
COc1cc(C(O)c2nc3ccccc3s2)cc(OC)c1OC (stereo not given),5%,0%,-11%,?,-2%
O=C(Nc1ccc(Cl)cc1)Nc1ccc(Cl)c(Cl)c1,-1%,0%,-14%,?,28µM*
c1ccc(CN2CCc3nc4ccccc4cc3C2)cc1,-2%,-1%,12%,?,?
CCN1CCN(c2ccc(NC(C)=O)cc2Cl)CC1,-1%,-1%,-2%,3%,-1%
